# Values joined by “and” are separate entries in the source; they are usually repeats but may differ in a detail not shown here. Identical values can stand only once. Like-named read-outs stand apart in the source and are kept apart here.
# What was measured:
# HPK1 = details: concentration: 1 μM, replicates: in singlicate, n = 1
# HUNK = details: concentration: 1 μM, replicates: in singlicate, n = 1
# ICK = details: concentration: 1 μM, replicates: in singlicate, n = 1
# IGF1R = details: concentration: 1 μM, replicates: in singlicate, n = 1
# IKK-alpha = system: T1, IKK-alpha; details: concentration: 1 μM, replicates: in singlicate, n = 1
# T1 construct: gene CHUK
# IKK-beta = system: T2, IKK-beta; details: concentration: 1 μM, replicates: in singlicate, n = 1
# T2 construct: gene IKBKB
# IKK-epsilon = system: T3, IKK-epsilon; details: concentration: 1 μM, replicates: in singlicate, n = 1
# T3 construct: gene IKBKE
# INSRR = details: concentration: 1 μM, replicates: in singlicate; n = 1
# INSR = details: concentration: 1 μM, replicates: in singlicate; n = 1
# IRAK1 = details: concentration: 1 μM, replicates: in singlicate, n = 1
# IRAK3 = details: concentration: 1 μM, replicates: in singlicate; n = 1
# IRAK4 = details: concentration: 1 μM, replicates: in singlicate; n = 1
# ITK = details: concentration: 1 μM, replicates: in singlicate, n = 1
# [1] = system: JAK1(JH1domain-catalytic); details: concentration: 1 μM, replicates: in singlicate, n = 1
# [2] = system: JAK1(JH2domain-pseudokinase); details: concentration: 1 μM, replicates: in singlicate, n = 1
# [3] = system: JAK2(JH1domain-catalytic); details: concentration: 1 μM, replicates: in singlicate, n = 1
# [4] = system: JAK3(JH1domain-catalytic); details: concentration: 1 μM, replicates: in singlicate; n = 1
# JNK1 = system: T4, JNK1; details: concentration: 1 μM, replicates: in singlicate, n = 1
# T4 construct: gene MAPK8
# JNK2 = system: T5, JNK2; details: concentration: 1 μM, replicates: in singlicate; n = 1
# T5 construct: gene MAPK9
# JNK3 = system: T6, JNK3; details: concentration: 1 μM, replicates: in singlicate; n = 1
# T6 construct: gene MAPK10
# 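Further: KINOMEscan kinase panel screen.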
structure (smiles),measurement,setting,value
Cl.Cl.Cl.Fc1ccc(-c2ncn(C3CCNCC3)c2-c2ccnc(Nc3ccccc3)n2)cc1 [SB-238039],%Inh,HPK1; 1 µM,96.2% and 92.5%
same,%Inh,HUNK; 1 µM,61% and 0%
same,%Inh,ICK; 1 µM,0% and 34%
same,%Inh,IGF1R; 1 µM,37% and 0%
same,%Inh,IKK-alpha; 1 µM,34% and 0%
same,%Inh,IKK-beta; 1 µM,10% and 0%
same,%Inh,IKK-epsilon; 1 µM,0% and 3%
same,%Inh,INSRR,0%
same,%Inh,INSR,15%
same,%Inh,IRAK1; 1 µM,66% and 0%
same,%Inh,IRAK3,0%
same,%Inh,IRAK4,0%
same,%Inh,ITK; 1 µM,5% and 14%
same,%Inh,[1]; 1 µM,0% and 8%
same,%Inh,[2]; 1 µM,15% and 0%
same,%Inh,[3]; 1 µM,44% and 0%
same,%Inh,[4],0%
same,%Inh,JNK1; 1 µM,97% and 96.3%
same,%Inh,JNK2,100%
same,%Inh,JNK3,99.8%
Cc1ccc(C(=O)NCC(N)=O)cc1-n1c(C)cc(OCc2ccc(F)cc2F)c(Br)c1=O,%Inh,HPK1,0%
same,%Inh,HUNK,0%
same,%Inh,ICK,0%
same,%Inh,IGF1R,5%
same,%Inh,IKK-alpha,0%
same,%Inh,IKK-beta,0%
same,%Inh,IKK-epsilon,0%
same,%Inh,INSRR,0%
same,%Inh,INSR,0%
same,%Inh,IRAK1,0%
same,%Inh,IRAK3,15%
same,%Inh,IRAK4,0%
same,%Inh,ITK,22%
same,%Inh,[1],0%
same,%Inh,[2],49%
same,%Inh,[3],0%
same,%Inh,[4],4%
same,%Inh,JNK1,0%
same,%Inh,JNK2,0%
same,%Inh,JNK3,0%
Fc1ccc(-c2nn3c(OCC(F)(F)F)cccc3c2-c2ccncc2)cc1 [GW514784],%Inh,HPK1,6%
same,%Inh,HUNK,31%
same,%Inh,ICK,0%
same,%Inh,IGF1R,0%
same,%Inh,IKK-alpha,0%
same,%Inh,IKK-beta,0%
same,%Inh,IKK-epsilon,22%
same,%Inh,INSRR,0%
same,%Inh,INSR,0%
same,%Inh,IRAK1,19%
same,%Inh,IRAK3,0%
same,%Inh,IRAK4,0%
same,%Inh,ITK,9%
same,%Inh,[1],24%
same,%Inh,[2],14%
same,%Inh,[3],4%
same,%Inh,[4],0%
same,%Inh,JNK1,97.6%
same,%Inh,JNK2,99.9%
same,%Inh,JNK3,99.9%
Cc1cccc(Cn2ccn3c(=O)cc(N4CCOCC4)nc23)c1 [GSK2297542],%Inh,HPK1,37%
same,%Inh,HUNK,0%
same,%Inh,ICK,5%
same,%Inh,IGF1R,29%
same,%Inh,IKK-alpha,0%
same,%Inh,IKK-beta,0%
same,%Inh,IKK-epsilon,15%
same,%Inh,INSRR,0%
same,%Inh,INSR,9%
same,%Inh,IRAK1,20%
same,%Inh,IRAK3,20%
same,%Inh,IRAK4,7%
same,%Inh,ITK,24%
same,%Inh,[1],14%
same,%Inh,[2],0%
same,%Inh,[3],0%
same,%Inh,[4],0%
same,%Inh,JNK1,17%
same,%Inh,JNK2,31%
same,%Inh,JNK3,8%
Nc1nc(-c2ccc3c(N)n[nH]c3c2)cc(N2CCCC2)n1 [GSK2227430],%Inh,HPK1,39%
same,%Inh,HUNK,0%
same,%Inh,ICK,0%
same,%Inh,IGF1R,0%
same,%Inh,IKK-alpha,0%
same,%Inh,IKK-beta,0%
same,%Inh,IKK-epsilon,40%
same,%Inh,INSRR,0%
same,%Inh,INSR,0%
same,%Inh,IRAK1,0%
same,%Inh,IRAK3,0%
same,%Inh,IRAK4,2%
same,%Inh,ITK,0%
same,%Inh,[1],0%
same,%Inh,[2],11%
same,%Inh,[3],0%
same,%Inh,[4],0%
same,%Inh,JNK1,5%
same,%Inh,JNK2,12%
same,%Inh,JNK3,0%
